Measured values reported in PubChem BioAssay (NCATS).
Inconclusive results are not listed. Entries that show only a call come without a potency. Calls of active or inactive are those of the source. The call rests on the fitted dose curve; in most records, active means well fitted curve in the direction sought with a large enough effect; inconclusive means small, poorly fitted or top-dose-only effect, or another doubt; inactive means no such curve, though single readings can be large; an effect the other way counts as inactive or inconclusive.

Tests used:
[1] = target: Ubiquitin carboxyl-terminal hydrolase 1 (Homo sapiens) (UniProt O94782); test: Inhibitors of USP1/UAF1: Pilot qHTS (AID 504865); further: nearly all actives have a fitted effect of over 35% in size; further: potency means the concentration at half of the fitted maximal effect
Chain of Ubiquitin carboxyl-terminal hydrolase 1 (Homo sapiens) (O94782 whole entry, looked up): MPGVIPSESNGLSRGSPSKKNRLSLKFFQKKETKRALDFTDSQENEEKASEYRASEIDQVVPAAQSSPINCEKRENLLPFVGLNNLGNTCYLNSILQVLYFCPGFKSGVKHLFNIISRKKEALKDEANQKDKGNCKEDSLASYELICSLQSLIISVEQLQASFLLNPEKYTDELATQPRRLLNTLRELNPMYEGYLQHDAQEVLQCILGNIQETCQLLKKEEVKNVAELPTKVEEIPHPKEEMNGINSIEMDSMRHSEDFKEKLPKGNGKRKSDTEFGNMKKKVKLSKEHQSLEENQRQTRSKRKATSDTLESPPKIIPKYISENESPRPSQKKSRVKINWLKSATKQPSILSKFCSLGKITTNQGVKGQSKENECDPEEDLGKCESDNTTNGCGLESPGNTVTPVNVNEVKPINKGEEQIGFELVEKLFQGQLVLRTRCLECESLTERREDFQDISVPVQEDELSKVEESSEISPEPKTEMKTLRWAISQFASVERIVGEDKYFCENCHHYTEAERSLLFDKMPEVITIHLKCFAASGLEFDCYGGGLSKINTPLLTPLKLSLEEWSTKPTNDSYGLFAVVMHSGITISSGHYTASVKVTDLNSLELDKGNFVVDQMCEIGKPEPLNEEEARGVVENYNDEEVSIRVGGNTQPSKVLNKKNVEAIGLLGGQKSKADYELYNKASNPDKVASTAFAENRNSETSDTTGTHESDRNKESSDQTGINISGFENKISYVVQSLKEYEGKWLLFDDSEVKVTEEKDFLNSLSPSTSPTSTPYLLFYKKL
Outline: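 In 50mM HEPES pH 7.8 containing 0.5mM EDTA, 1mM TCEP, 0.1 mg/ml BSA and 0.01% Tween-20, 1nM USP1/UAF1 is exposed to compound for 15 min, then Ub-Rho (150nM final) is added and fluorescence is read over time.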

[2] = target: Luciferin 4-monooxygenase (Photinus pyralis) (UniProt P08659); test: Biochemical firefly luciferase enzyme assay for NPC (AID 624030);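 further: purified P. pyralis luciferase at 10 nM with luciferin and ATP substrate; nearly all actives have a fitted effect of over 70% in size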
Chain of Luciferin 4-monooxygenase (Photinus pyralis) (P08659 whole entry, looked up): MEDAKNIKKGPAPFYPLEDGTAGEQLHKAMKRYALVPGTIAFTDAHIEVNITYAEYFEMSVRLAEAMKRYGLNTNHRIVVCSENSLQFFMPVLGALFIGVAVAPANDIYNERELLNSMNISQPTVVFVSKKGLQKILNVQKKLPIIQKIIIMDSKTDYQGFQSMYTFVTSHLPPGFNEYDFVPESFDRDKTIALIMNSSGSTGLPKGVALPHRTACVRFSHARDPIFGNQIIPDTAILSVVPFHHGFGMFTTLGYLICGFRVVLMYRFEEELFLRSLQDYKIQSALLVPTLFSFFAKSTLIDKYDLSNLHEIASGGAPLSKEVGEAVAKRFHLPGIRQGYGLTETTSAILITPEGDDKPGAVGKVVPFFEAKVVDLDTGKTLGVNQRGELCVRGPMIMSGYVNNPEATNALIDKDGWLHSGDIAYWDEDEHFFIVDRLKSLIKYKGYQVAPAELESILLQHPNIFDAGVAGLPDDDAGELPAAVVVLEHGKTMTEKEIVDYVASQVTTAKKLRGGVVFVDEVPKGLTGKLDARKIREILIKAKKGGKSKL
Outline: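 Counter-screen for direct inhibition of the luciferase enzyme by approved-drug library compounds, run at 10 nM enzyme in 50 mM Tris acetate (final). Luminescence was read within 5 min of enzyme-buffer addition and normalized to PTC124 versus DMSO (0%).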

[3] = S16 Schwann cell PMP22 intronic element firefly luciferase assay (AID 624032); further: nearly all actives have a fitted effect of over 30% in size; further: potency means the concentration at half of the fitted maximal effect
Outline: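 Rat S16 Schwann cells stably carrying a PMP22 intronic element-driven Fluc reporter were seeded overnight, then exposed to compounds for 24 h at 37 °C. Luminescence was normalized to PTC124 (positive control) and DMSO (0% activity).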

DFO2036 = test: qHTS profiling for inhibitors of Plasmodium falciparum proliferation (AID 504749); further: nearly all actives have a fitted effect of over 60% in size; further: potency means the concentration at half of the fitted maximal effect; conditions: P. falciparum in erythrocytes, SYBR Green DNA, 72 h; series mostly up to 28.7 µM
Outline: (§1)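 Fluorescence of SYBR Green-bound parasite DNA, read at 485/535 nm, served as the growth measure. Infected erythrocytes were cultured with compound 72 h; artemisinin (0.29 uM) and DMSO wells defined the normalization range.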

DIV14 = test: as above; conditions: P. falciparum in erythrocytes, SYBR Green DNA, 72 h; series mostly up to 28.7 µM
Outline: as §1

W2 = test: as above; conditions: P. falciparum in erythrocytes, SYBR Green DNA, 72 h; series mostly up to 28.7 µM
Outline: as §1

[4] = target: Cytochrome P450 3A4 (Homo sapiens) (UniProt P08684); test: qHTS Assay for Inhibitors and Substrates of Cytochrome P450 3A4 (AID 884); further: nearly all actives have a fitted effect of over 50% in size
Chain of Cytochrome P450 3A4 (Homo sapiens) (P08684 whole entry, looked up): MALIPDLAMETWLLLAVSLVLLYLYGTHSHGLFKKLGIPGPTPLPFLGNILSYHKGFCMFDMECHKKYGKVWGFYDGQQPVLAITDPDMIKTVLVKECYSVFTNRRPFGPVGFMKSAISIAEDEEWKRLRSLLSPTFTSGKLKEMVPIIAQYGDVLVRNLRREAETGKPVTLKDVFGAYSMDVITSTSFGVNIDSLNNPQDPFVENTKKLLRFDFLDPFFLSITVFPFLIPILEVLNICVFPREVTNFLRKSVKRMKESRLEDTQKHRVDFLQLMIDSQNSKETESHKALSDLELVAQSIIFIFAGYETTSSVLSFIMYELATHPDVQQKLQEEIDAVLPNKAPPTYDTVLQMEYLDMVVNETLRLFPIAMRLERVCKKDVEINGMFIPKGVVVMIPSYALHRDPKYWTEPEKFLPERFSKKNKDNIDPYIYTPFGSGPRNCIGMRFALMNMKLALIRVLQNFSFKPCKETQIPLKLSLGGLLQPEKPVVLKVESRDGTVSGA
Outline: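 Luminescent readout of luciferin produced by CYP3A4 (20 nM) dealkylation of Luciferin-PPXE, 25 uM (its KM). NADPH-driven reaction ran 60 min at RT after 10 min compound preincubation; data scaled to 57 uM ketoconazole as 100% inhibition.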

[5] = Confirmation and Secondary Assay for Modulators of Hemoglobin Beta Chain Splicing at IVS2 654 locus (AID 910);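 further: per-well total GFP intensity by laser scanning cytometry after 2-day treatment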
Outline: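 HeLa cells stably carrying EGFP interrupted by mutant beta-globin IVS2-654 intron (CMV-driven) were treated with compound for 2 days at 37C; corrected splicing was scored as total peak GFP intensity per well (488 nm excitation, 500-520 nm emission).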

| SMILES | Potency [1] | Potency [2] | Potency [3] | Potency (DFO2036) | Potency (DIV14) | Potency (W2) | Potency [4] | Potency [5] |
| --- | --- | --- | --- | --- | --- | --- | --- | --- |
| Cc1ccc(/C=C2/C(=O)C3(C)CCC2C3(C)C)cc1 (stereo unspecified) | inactive | inactive | inactive | inactive | inactive |  |  |  |
| CC1(Cn2ccnn2)[C@H](C(=O)O)N2C(=O)C[C@H]2S1(=O)=O (stereo partly specified) | inactive | inactive | inactive | inactive | inactive | inactive |  |  |
| CO[C@H]1C[C@@H]2CC[C@@H](C)[C@@](O)(O2)C(=O)C(=O)N2CCCC[C@H]2C(=O)O[C@H]([C@H](C)C[C@@H]2CC[C@@H](O)[C@H](OC)C2)CC(=O)[C@H](C)/C=C(\C)[C@@H](O)[C@@H](OC)C(=O)[C@H](C)C[C@H](C)/C=C/C=C/C=C/1C |  | inactive | inactive | 1.78 µM (active) | 1.69 µM (active) | 1.2 µM (active) |  |  |
| Cc1ccccc1N1C(=O)c2cc(N)ccc2N/C1=C\F | inactive | inactive | inactive | inactive |  |  |  |  |
| CO/N=C(/C(=O)N[C@@H]1C(=O)N2C(C(=O)O)=C(CSc3cnns3)CS[C@H]12)c1csc(N)n1 | inactive | inactive | inactive | inactive | inactive | inactive |  |  |
| NC(=O)c1ncn(C2OC(CO)C(O)C2O)c1N (stereo unspecified) | inactive | inactive | inactive | inactive | inactive | inactive | inactive | inactive |
| Nc1nc(F)nc2c1ncn2[C@@H]1O[C@H](CO)[C@@H](O)[C@H]1O | inactive | inactive | inactive | inactive | inactive | inactive |  |  |
| C[S+](C)CC[C@H](N)C(=O)O | inactive | inactive | inactive | inactive | inactive | inactive |  |  |
| NC(=O)C1CC2(NC(=O)NC2=O)c2cc(F)ccc2O1 (stereo unspecified) | inactive | inactive | inactive | inactive |  | inactive |  |  |
| CC(O)C1CCC2C3CCC4CC(O)CCC4(C)C3CCC12C (stereo unspecified) | inactive |  |  |  | inactive | inactive |  |  |
| C[C@@H]1CC2C3CCC4=CC(=O)C=C[C@]4(C)[C@@]3(F)[C@@H](O)C[C@]2(C)[C@@]1(O)C(=O)COC(=O)c1cccc(S(=O)(=O)O)c1 (stereo partly specified) | inactive | inactive | inactive | inactive | inactive | inactive |  |  |
| CC(=O)C1(O)Cc2c(O)c3c(c(O)c2C(OC2CC(N)C(O)C(C)O2)C1)C(=O)c1c(O)cccc1C3=O (stereo unspecified) | 22.4 µM (active) |  |  | 7.94 µM (active) | 5.36 µM (active) | 4.26 µM (active) |  |  |
| CCCCCOC(=O)Nc1nc(=O)n(C2O[C@H](C)[C@@H](O)[C@@H]2O)cc1F (stereo partly specified) | inactive | inactive | inactive | inactive | inactive |  |  |  |
| CCCCC(=O)O[C@]1(C(=O)CO)CCC2C3CCC4=CC(=O)CCC4(C)C3C(O)CC21C (stereo partly specified) |  | inactive | inactive |  | inactive |  |  |  |
| C[C@]12C=CC(=O)N[C@@H]1CC[C@@H]1C2CC[C@]2(C)C(C(=O)Nc3cc(C(F)(F)F)ccc3C(F)(F)F)CC[C@@H]12 (stereo partly specified) |  | inactive |  | inactive |  | 1.51 µM (active) |  |  |
| COc1ccc2cc1Oc1cc3c(cc1OC)CC[N+](C)(C)C3Cc1ccc(cc1)Oc1c(OC)c(OC)cc3c1C(C2)[N+](C)(C)CC3 (stereo unspecified) | inactive | inactive | inactive |  | inactive |  |  |  |
| C[C@@H](O)[C@@H]1C(=O)N2C(C(=O)O)=C([C@H]3CCCO3)S[C@H]12 | inactive | inactive | inactive | inactive | inactive | inactive |  |  |
| CCC(=O)O[C@]1(C(=O)CCl)[C@@H](C)CC2C3C[C@H](F)C4=CC(=O)C=CC4(C)[C@@]3(F)C(O)CC21C (stereo partly specified) |  |  |  | 11.2 µM (active) | 4.26 µM (active) | 6.01 µM (active) |  |  |
| C[N+]12CCCC[C@@H]1CCC(=C(c1cccs1)c1cccs1)C2 (stereo partly specified) | inactive | inactive |  | 10 µM (active) | 6.75 µM (active) | 13.5 µM (active) |  |  |
| N#C/C(=C1/SCC(c2ccccc2Cl)S1)n1ccnc1 (stereo unspecified) | inactive | inactive | 11.4 µM (active) | inactive |  | inactive |  |  |
| CCCC(=O)Nc1c(I)cc(I)c(C[C@H](CC)C(=O)O)c1I | inactive | inactive | inactive |  |  |  |  |  |
| CC(=O)CC(c1ccccc1)C1C(=O)Oc2ccccc2C1=O (stereo unspecified) | inactive | inactive | inactive | inactive | inactive | inactive |  |  |
| CO/N=C(/C(=O)N[C@@H]1C(=O)N2C(C(=O)O)=C(CSc3nnnn3C)CS[C@H]12)c1csc(N)n1 | inactive |  | inactive | inactive | inactive | inactive |  |  |
| CCOC(=O)C(CCc1ccccc1)NC(C)C(=O)N1Cc2cc(OC)c(OC)cc2CC1C(=O)O (stereo unspecified) | inactive |  | inactive |  | 6.01 µM (active) | 5.36 µM (active) |  |  |
| C=C1NC(=O)c2cc(CN(C)c3ccc(C(=O)N[C@@H](CCC(=O)O)C(=O)O)s3)ccc2N1 | inactive | inactive | 0.0057 µM (active) | inactive |  | 13.5 µM (active) |  |  |
| CNC1C(O)C(OC2C(NC(=O)C(O)CN)CC(N)C(OC3OC(CN)C(O)C(O)C3O)C2O)OCC1(C)O (stereo unspecified) | inactive | inactive | inactive |  | inactive | inactive |  |  |
